From PubChem BioAssay (NCI) come the findings set out here.

Holding throughout (assay): NCI-60 one-dose screen, 48 h (100 = growth as untreated, 0 = no growth, -100 = all killed)
Common to all, as to conditions: 10 µM unless noted

Assay [1] has as its system NCI-H23 lung.
The subject of assay [2] is NCI-H226 lung.
Assay [3] has as its system NCI-H322M lung.
The test system of assay [4] is HOP-62 NSCLC.
In assay [5] the test system is NCI-H460 lung.
Assay [6] deals with HOP-92 NSCLC.
For assay [7], the system named is NCI-H522 lung.
The test system of assay [8] is A549/ATCC NSCLC.
In assay [9] the test system is 786-0 renal.
Assay [10] deals with COLO 205 colon.
For assay [11], the system named is DU-145 prostate.
In assay [12] the test system is K-562 leukemia.
Assay [13] deals with MALME-3M melanoma.
Assay [14] deals with MDA-MB-231 breast.
In assay [15] the test system is RXF 393 renal.
Assay [16] deals with SF-268 CNS.
Assay [17] has as its system SF-295 CNS.
In assay [18] the test system is SF-539 CNS.
For assay [19], the system named is UACC-257 melanoma.
Assay [20] concerns M14 melanoma.

The panel holds about 83,000 compounds, 20% with a hit somewhere; the sample as a whole holds those more often.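 In brief: 96-well plates, 48 h treatment, single concentration, percent growth endpoint.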 Values without a mark were called inactive. The source made the active and inactive calls. How the source made its calls: active means growth percent below 10; inactive means the rest.

`c1ccc(-c2c(-c3ccccc3)[n+](Cc3ccc4ccccc4c3)cn2Cc2ccc3ccccc3c2)cc1`: the growth in [1] is -74.9% (active); in assay [2], -75.8% (active); in [3] it was -20.8% (active); in assay [4], -86.1% (active); in assay [5] it was -78.6% (active); in assay [6] it was -83.9% (active). Besides, the growth in assay [7] was -85.8% (active); in assay [8], -81.8% (active); in assay [9] it was -92.2% (active); in assay [10] it was -86.4% (active); in [11] it was -96.1% (active); in [12] it was -63.1% (active). For the same molecule, the growth was -82.2% (active) in [13]; -79.4% (active) in assay [14]; -96.2% (active) in [15]; -89.1% (active) in assay [16]; -97.9% (active) in assay [17]; -88.3% (active) in [18]. Also, the growth in [19] was -84% (active); in [20], -85.8% (active).

As to `C=C1C(=O)O[C@@H]2C3C(=C(C)CC[C@@H]12)CC1O[C@]13C` (stereo not given in full), the growth in assay [1] is 82.9% [6.75 µM]; in assay [2], 88.2% [6.75 µM]; in assay [3], 95.8% [6.75 µM]; in [4] it was 94.1% [6.75 µM]; in assay [5], 101% [6.75 µM]; in [6] it was 102% [6.75 µM]. Moreover, the growth in assay [7] is -52.3% [6.75 µM] (active); in assay [8] it was 90.1% [6.75 µM]; in assay [9] it was 83.1% [6.75 µM]; in assay [10] it was 87% [6.75 µM]; in assay [11], 52.9% [6.75 µM]; in [12], 49.6% [6.75 µM]. The growth in assay [13] was 77.6% [6.75 µM]; in [14], 93.5% [6.75 µM]; in assay [15], 91.6% [6.75 µM]; in [16] it was 91.2% [6.75 µM]; in [17] it was 102% [6.75 µM]; in assay [18], 82.3% [6.75 µM]. The growth is 70.4% [6.75 µM] in [19] and 65.5% [6.75 µM] in assay [20].

As for `C=C(C)[C@@H]1CC[C@]2(C(=O)N3CCN(C)CC3)CC[C@]3(C)[C@H](CC[C@@H]4[C@@](C)(CCC(=O)O)[C@H](C(=C)C)CC[C@]43C)[C@@H]12`, the growth in assay [1] was 95.4%; in assay [2], 93.3%; in assay [3], 98.5%; in assay [4], 95.5%; in assay [5], 78%; in assay [6], 78.6%. Further, the growth in assay [7] was 73.5%; in [8], 65.7%; in [9], 90.2%; in [10], 94.3%; in [11], 99.9%; in assay [12], 58%. The growth is 87% in assay [13]; 91.2% in assay [14]; 93.3% in assay [15]; 80.6% in [16]; 78.8% in [17]; 92.6% in assay [18]. For the same molecule, the growth was 83.5% in [19] and 87.1% in assay [20].

On to `CCN(CC)CCn1c2ccc(OC)cc2c2sc3cc(O)ccc3c(=O)c21`, for which the growth was 23.9% in assay [1]; 112% in assay [2]; 34.2% in assay [3]; 34.4% in [4]; 8.17% (active) in assay [5]; 61.8% in [6]. The growth in assay [7] was 42.2%; in [8], 17.9%; in assay [9], 26.1%; in [10], 23%; in assay [11], 42.7%; in assay [12], 6.38% (active). The growth was 34.1% in assay [13]; 54.1% in [14]; 27.5% in [15]; 38.5% in assay [16]; 17.9% in assay [17]; 25.3% in assay [18]. Further, the growth in assay [19] is 78.4%; in assay [20], 31.2%.

In the case of `O=C(C1=Cc2cc3ccccc3n2Cc2cnnn21)c1ccc(F)cc1`, the growth in assay [1] is 98.9%; in assay [2] it was 98.8%; in assay [3], 99.1%; in assay [4] it was 109%; in [5] it was 106%; in assay [6], 102%. The growth is 91.3% in assay [7]; 96.3% in [8]; 99.1% in assay [9]; 117% in assay [10]; 97.7% in assay [11]; 87.4% in [12]. Also, the growth in assay [13] is 101%; in assay [14] it was 105%; in assay [15] it was 103%; in assay [16], 100%; in assay [17], 97.8%; in assay [18], 101%. Also, the growth in assay [19] and in assay [20] was 107% throughout.

With `CCN(CC)CCOc1ccc(Nc2ncc3cc(-c4c(Cl)cccc4Cl)c(=O)n(CCOC)c3n2)cc1`, the growth was -9.78% (active) in assay [1]; 28% in [2]; 17.5% in assay [3]; 6.51% (active) in assay [4]; 3.65% (active) in assay [5]; -18.7% (active) in [6]. Also, the growth in assay [7] was -28.5% (active); in assay [8], 0.456% (active); in assay [9], 5.35% (active); in assay [10], -40% (active); in [11], -13.8% (active); in assay [12], 5.78% (active). For the same molecule, the growth was 10.6% in assay [13]; -73.2% (active) in [14]; -64.4% (active) in assay [15]; -9.68% (active) in [16]; 25.7% in assay [17]; -75.7% (active) in assay [18]. Moreover, the growth in assay [19] was 12.9%; in [20], -6.68% (active).

As to `CC(C)(C)c1ccc(S(=O)(=O)Oc2ccc(-c3sc4cc(OS(=O)(=O)c5ccc(C(C)(C)C)cc5)ccc4c3C(=O)c3ccc(OCCN4CCCCC4)cc3)cc2)cc1`, the growth in assay [1] was 93.3%; in [2], 94.7%; in [3] it was 96.1%; in [4] it was 90.8%; in assay [5], 104%; in assay [6], 84.4%. Besides, the growth in assay [7] is 72%; in [8] it was 87.4%; in assay [9] it was 89%; in [10], 101%; in assay [11], 114%; in assay [12] it was 103%. Also, the growth in assay [13] was 107%; in [14] it was 103%; in [15] it was 103%; in assay [16], 102%; in assay [17] it was 94.5%; in assay [18] it was 96.8%. Also, the figures for the growth in assay [19] and in assay [20] were 106% and 99.2%, respectively.
